Assay results: PubChem BioAssay (NCATS)
Inconclusive results are not listed. Active and inactive are the calls of the source. Calls come from the whole dose curve; as a rule, active = well fitted cell-killing curve with a large enough effect; inconclusive = small, poorly fitted or top-dose-only effect, or effect the other way; inactive = flat fitted curve, though single readings scatter.

Tests used:
Assay in all cases: Primary qHTS to identify gynecologic anti-cancer compounds using libraries of approved drugs and bioactive compounds (AID 1345084); note: nearly all actives have a fitted effect of over 55% in size
C33A = details: Gynecologic cancer cell panel viability, ATPlite luminescence, 48 h; series mostly up to 57.5 µM
In short: (§1)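 Cell viability after 48 h drug treatment, ATPlite luminescence readout; five doses.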

CAOV3 = details: Gynecologic cancer cell panel viability, ATPlite luminescence, 48 h; series mostly up to 57.5 µM
In short: as §1

CASKI = details: Gynecologic cancer cell panel viability, ATPlite luminescence, 48 h; series mostly up to 57.5 µM
In short: as §1

Es-2 = details: Gynecologic cancer cell panel viability, ATPlite luminescence, 48 h; series mostly up to 57.5 µM
In short: as §1

HeLa = details: Gynecologic cancer cell panel viability, ATPlite luminescence, 48 h; series mostly up to 57.5 µM
In short: as §1

Hek293T = details: Gynecologic cancer cell panel viability, ATPlite luminescence, 48 h, control line for the selectivity index; series mostly up to 57.5 µM
In short: as §1

JEG-3 = details: Gynecologic cancer cell panel viability, ATPlite luminescence, 48 h; series mostly up to 57.5 µM
In short: as §1

OV90 = details: Gynecologic cancer cell panel viability, ATPlite luminescence, 48 h; series mostly up to 57.5 µM
In short: as §1

PA-1 = details: Gynecologic cancer cell panel viability, ATPlite luminescence, 48 h; series mostly up to 57.5 µM
In short: as §1

SKOV3 = details: Gynecologic cancer cell panel viability, ATPlite luminescence, 48 h; series mostly up to 57.5 µM
In short: as §1

Tov-21-G = details: Gynecologic cancer cell panel viability, ATPlite luminescence, 48 h; series mostly up to 57.5 µM
In short: as §1

Tov112D = details: Gynecologic cancer cell panel viability, ATPlite luminescence, 48 h; series mostly up to 57.5 µM
In short: as §1
% is set by controls: 0 for no effect and ±100 for the full control effect.

CC(CO)C1CCC2(C)CC3C(CO)CC(O)C3C(C)(O)C/C=C/12 (stereo not given)
inactive: Potency (C33A) | Potency (CAOV3) | Potency (CASKI) | Potency (Es-2) | Potency (HeLa) | Potency (Hek293T) | Potency (JEG-3) | Potency (OV90) | Potency (PA-1) | Potency (SKOV3) | Potency (Tov-21-G) | Potency (Tov112D)

C/C(=C\CCC1(C)C2CCC(C2)C1(C)O)C(=O)O (stereo not given)
inactive: Potency (C33A) | Potency (CAOV3) | Potency (CASKI) | Potency (Es-2) | Potency (HeLa) | Potency (Hek293T) | Potency (JEG-3) | Potency (OV90) | Potency (PA-1) | Potency (SKOV3) | Potency (Tov-21-G) | Potency (Tov112D)

C[C@H](Nc1ncnc2nc[nH]c12)c1cc2ccc(F)cc2nc1-c1ccccn1
inactive: Potency (C33A) | Potency (CAOV3) | Potency (CASKI) | Potency (Es-2) | Potency (HeLa) | Potency (Hek293T) | Potency (JEG-3) | Potency (OV90) | Potency (PA-1) | Potency (SKOV3) | Potency (Tov-21-G) | Potency (Tov112D)

C=C1CC[C@H]2[C@@](C)(CCC(O)[C@@]2(C)CO)[C@@H]1CCC1=CCOC1=O (stereo not given in full)
inactive: Potency (C33A) | Potency (CAOV3) | Potency (CASKI) | Potency (Es-2) | Potency (HeLa) | Potency (Hek293T) | Potency (JEG-3) | Potency (OV90) | Potency (PA-1) | Potency (SKOV3) | Potency (Tov-21-G) | Potency (Tov112D)

COC1CC(OC2CCC3(C)C(=CCC4C3C(OC(C)=O)C(OC(=O)/C=C/c3ccccc3)C3(C)C(C(C)O)CCC43O)C2)OC(C)C1OC1CC(OC)C(OC2OC(C)C(OC3OC(CO)C(O)C(O)C3O)C(OC)C2O)C(C)O1 (stereo not given)
inactive: activity change, negative = cytotoxicity (C33A) -4.62% [at 6.55 µM] | activity change, negative = cytotoxicity (CAOV3) 1.34% [at 6.55 µM] | activity change, negative = cytotoxicity (CASKI) -3.47% [at 6.55 µM] | activity change, negative = cytotoxicity (Es-2) 4.75% [at 6.55 µM] | activity change, negative = cytotoxicity (HeLa) -0.474% [at 6.55 µM] | activity change, negative = cytotoxicity (Hek293T) -0.285% [at 6.55 µM] | activity change, negative = cytotoxicity (JEG-3) -8.61% [at 6.55 µM] | activity change, negative = cytotoxicity (OV90) -2.22% [at 6.55 µM] | activity change, negative = cytotoxicity (PA-1) -0.704% [at 6.55 µM] | activity change, negative = cytotoxicity (SKOV3) -8.31% [at 6.55 µM] | activity change, negative = cytotoxicity (Tov-21-G) 9.97% [at 6.55 µM] | activity change, negative = cytotoxicity (Tov112D) 2.28% [at 6.55 µM]

O=C(O)[C@H](Cc1ccc(Nc2nccc3ccncc23)cc1)NC1=C(Br)C(=O)C12CCCCC2
inactive: Potency (C33A) | Potency (CAOV3) | Potency (CASKI) | Potency (Es-2) | Potency (HeLa) | Potency (Hek293T) | Potency (JEG-3) | Potency (OV90) | Potency (PA-1) | Potency (SKOV3) | Potency (Tov-21-G) | Potency (Tov112D)

CC1(C)CC[C@]2(CO[C@@H]3O[C@H](CO)[C@@H](O)[C@H](O)[C@H]3O)[C@@H](O)C[C@]3(C)C(=CCC4[C@@]5(C)CC[C@H](O[C@@H]6O[C@H](CO[C@@H]7O[C@H](CO[C@@H]8OC[C@@H](O)[C@H](O)[C@H]8O)[C@@H](O)[C@H](O)[C@H]7O)[C@@H](O)[C@H](O)[C@H]6O)C(C)(C)C5CC[C@]43C)[C@@H]2C1 (stereo not given in full)
inactive: activity change, negative = cytotoxicity (C33A) 4.63% [at 11.6 µM] | activity change, negative = cytotoxicity (CAOV3) 5.01% [at 11.6 µM] | activity change, negative = cytotoxicity (CASKI) -3.94% [at 11.6 µM] | activity change, negative = cytotoxicity (Es-2) 4.96% [at 11.6 µM] | activity change, negative = cytotoxicity (HeLa) -7.27% [at 11.6 µM] | activity change, negative = cytotoxicity (Hek293T) 1.89% [at 11.6 µM] | activity change, negative = cytotoxicity (JEG-3) 1.67% [at 11.6 µM] | activity change, negative = cytotoxicity (OV90) -3.63% [at 11.6 µM] | activity change, negative = cytotoxicity (PA-1) -8.81% [at 11.6 µM] | activity change, negative = cytotoxicity (SKOV3) -1.91% [at 11.6 µM] | activity change, negative = cytotoxicity (Tov-21-G) 4.01% [at 11.6 µM] | activity change, negative = cytotoxicity (Tov112D) -1.63% [at 11.6 µM]

CC1=C2C(O)C(=O)OC(c3ccoc3)C2(C)CCC1O (stereo not given)
inactive: Potency (C33A) | Potency (CAOV3) | Potency (CASKI) | Potency (Es-2) | Potency (HeLa) | Potency (Hek293T) | Potency (JEG-3) | Potency (OV90) | Potency (PA-1) | Potency (SKOV3) | Potency (Tov-21-G) | Potency (Tov112D)

COc1cc(O)c2c(c1)C1=CC(O)C(O)CC1(C)OC2=O (stereo not given)
inactive: Potency (C33A) | Potency (CAOV3) | Potency (CASKI) | Potency (Es-2) | Potency (HeLa) | Potency (Hek293T) | Potency (JEG-3) | Potency (OV90) | Potency (PA-1) | Potency (SKOV3) | Potency (Tov-21-G) | Potency (Tov112D)

CCC(C)C(=O)OC1CC(C)C=C2C=CC(C)C(CCC(O)CC(O)CC(=O)O)C21 (stereo not given)
inactive: Potency (C33A) | Potency (CAOV3) | Potency (CASKI) | Potency (Es-2) | Potency (HeLa) | Potency (Hek293T) | Potency (JEG-3) | Potency (OV90) | Potency (PA-1) | Potency (SKOV3) | Potency (Tov-21-G) | Potency (Tov112D)

C[C@H](NC(=O)CCc1nc2ccccc2c(=O)[nH]1)c1ccccc1
inactive: Potency (C33A) | Potency (CAOV3) | Potency (CASKI) | Potency (Es-2) | Potency (HeLa) | Potency (Hek293T) | Potency (JEG-3) | Potency (OV90) | Potency (PA-1) | Potency (SKOV3) | Potency (Tov-21-G) | Potency (Tov112D)

COc1c(C)c(OCC(O)C(C)(C)O)cc2c1COC2=O (stereo not given)
inactive: Potency (C33A) | Potency (CAOV3) | Potency (CASKI) | Potency (Es-2) | Potency (HeLa) | Potency (Hek293T) | Potency (JEG-3) | Potency (OV90) | Potency (PA-1) | Potency (SKOV3) | Potency (Tov-21-G) | Potency (Tov112D)

COC(=O)/C=C/C12COC(C)(C)C1C(O)C(OC(C)=O)C1(C)C2CCC2(C)C(c3ccoc3)OC(=O)C3OC321 (stereo not given)
inactive: Potency (C33A) | Potency (CAOV3) | Potency (CASKI) | Potency (Es-2) | Potency (HeLa) | Potency (Hek293T) | Potency (JEG-3) | Potency (OV90) | Potency (PA-1) | Potency (SKOV3) | Potency (Tov-21-G) | Potency (Tov112D)

CC(C)CCC1(O)C(=O)C(C)(C)C(O[C@@H]2O[C@H](CO)[C@@H](O)[C@H](O)[C@H]2O)C(C)(C)C1O (stereo not given in full)
inactive: Potency (C33A) | Potency (CAOV3) | Potency (CASKI) | Potency (Es-2) | Potency (HeLa) | Potency (Hek293T) | Potency (JEG-3) | Potency (OV90) | Potency (PA-1) | Potency (SKOV3) | Potency (Tov-21-G) | Potency (Tov112D)

CC(C)(O)/C=C/CC(C)(O)C1C(O)CC2(C)C3CCC4C(C)(C)C(=O)CCC4(C)C3CCC12C (stereo not given)
inactive: Potency (C33A) | Potency (CAOV3) | Potency (CASKI) | Potency (Es-2) | Potency (HeLa) | Potency (Hek293T) | Potency (JEG-3) | Potency (OV90) | Potency (PA-1) | Potency (SKOV3) | Potency (Tov-21-G) | Potency (Tov112D)
